Positions count from the first letter of the chain named.
What was measured:
Assay in all cases: PBM; 200 nM protein, PBS
Conditions in all cases: dsDNA, one strand shown
[1] = target: T1, SIX6 (Homo sapiens, UniProt O95475 114-200, L143V)
T1 sequence: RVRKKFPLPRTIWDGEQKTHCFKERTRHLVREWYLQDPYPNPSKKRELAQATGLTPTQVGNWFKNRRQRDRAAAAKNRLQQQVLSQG

[2] = target: HOXC9 (Homo sapiens, UniProt P31274 178-260, K195R)
[3] = target: HOXC9 (Homo sapiens, UniProt P31274 178-260)
[4] = target: HOXC9 (Homo sapiens, UniProt P31274 178-260, R193K)
Sequence of HOXC9 (Homo sapiens, UniProt P31274 178-260, R193K) (P31274 178-260 R193K): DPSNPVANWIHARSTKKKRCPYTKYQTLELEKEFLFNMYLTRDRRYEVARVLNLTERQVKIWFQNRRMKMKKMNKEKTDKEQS

[5] = target: HOXC9 (Homo sapiens, UniProt P31274 178-260, R222W)
Sequence of HOXC9 (Homo sapiens, UniProt P31274 178-260, R222W) (P31274 178-260 R222W): as the sequence (P31274 178-260 R193K) above, with K16R, R45W counted along it

[6] = target: T2, VENTX (Homo sapiens, UniProt O95231 78-163)
T2 sequence: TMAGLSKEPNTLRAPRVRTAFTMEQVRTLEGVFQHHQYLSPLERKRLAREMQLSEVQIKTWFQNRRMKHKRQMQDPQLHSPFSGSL

[7] = target: NKX3-2 (Homo sapiens, UniProt P78367 192-278, P234S)
Sequence of NKX3-2 (Homo sapiens, UniProt P78367 192-278, P234S) (P78367 192-278 P234S): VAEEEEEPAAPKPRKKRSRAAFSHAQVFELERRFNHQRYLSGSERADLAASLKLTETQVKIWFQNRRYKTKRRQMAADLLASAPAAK

[8] = target: NKX3-2 (Homo sapiens, UniProt P78367 192-278)
Sequence of NKX3-2 (Homo sapiens, UniProt P78367 192-278) (P78367 192-278): as the sequence (P78367 192-278 P234S) above, with S43P counted along it

[9] = target: T3, VENTX (Homo sapiens, UniProt O95231 78-163, Y115F)
T3 sequence: T2 sequence with Y38F

[10] = target: HOXA7 (Homo sapiens, UniProt P31268 116-202)
Sequence of HOXA7 (Homo sapiens, UniProt P31268 116-202) (P31268 116-202): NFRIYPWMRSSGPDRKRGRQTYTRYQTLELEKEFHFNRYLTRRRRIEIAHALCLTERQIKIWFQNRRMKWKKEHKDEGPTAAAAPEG

[11] = target: ALX4 (Homo sapiens, UniProt Q9H161 200-286)
Sequence of ALX4 (Q9H161 200-286): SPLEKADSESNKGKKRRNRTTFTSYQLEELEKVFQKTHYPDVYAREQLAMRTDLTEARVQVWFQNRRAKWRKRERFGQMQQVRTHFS

[12] = target: HOXC10 (Homo sapiens, UniProt Q9NYD6 254-340)
Sequence of HOXC10 (Homo sapiens, UniProt Q9NYD6 254-340) (Q9NYD6 254-340): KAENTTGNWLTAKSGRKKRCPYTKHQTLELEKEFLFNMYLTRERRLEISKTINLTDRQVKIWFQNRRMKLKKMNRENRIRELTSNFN

[13] = target: HOXA2 (Homo sapiens, UniProt O43364 129-215, R185T)
Sequence of HOXA2 (Homo sapiens, UniProt O43364 129-215, R185T) (O43364 129-215 R185T): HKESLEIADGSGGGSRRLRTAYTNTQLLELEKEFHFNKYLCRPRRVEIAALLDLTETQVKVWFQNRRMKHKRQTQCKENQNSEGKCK

[14] = target: HOXA2 (Homo sapiens, UniProt O43364 129-215, R185K)
Sequence of HOXA2 (Homo sapiens, UniProt O43364 129-215, R185K) (O43364 129-215 R185K): as the sequence (O43364 129-215 R185T) above, with T57K counted along it

[15] = target: HOXC10 (Homo sapiens, UniProt Q9NYD6 254-340, K271E)
Sequence of HOXC10 (Homo sapiens, UniProt Q9NYD6 254-340, K271E) (Q9NYD6 254-340 K271E): as the sequence (Q9NYD6 254-340) above, with K18E counted along it

[16] = target: HOXA2 (Homo sapiens, UniProt O43364 129-215, Y150S)
Sequence of HOXA2 (Homo sapiens, UniProt O43364 129-215, Y150S) (O43364 129-215 Y150S): as the sequence (O43364 129-215 R185T) above, with Y22S, T57R counted along it

[17] = target: HOXA7 (Homo sapiens, UniProt P31268 116-202, W177C)
Sequence of HOXA7 (Homo sapiens, UniProt P31268 116-202, W177C) (P31268 116-202 W177C): as the sequence (P31268 116-202) above, with W62C counted along it

[18] = target: HOXA2 (Homo sapiens, UniProt O43364 129-215)
Sequence of HOXA2 (Homo sapiens, UniProt O43364 129-215) (O43364 129-215): as the sequence (O43364 129-215 R185T) above, with T57R counted along it

Sequence of HOXC9 (Homo sapiens, UniProt P31274 178-260, K195R) (P31274 178-260 K195R): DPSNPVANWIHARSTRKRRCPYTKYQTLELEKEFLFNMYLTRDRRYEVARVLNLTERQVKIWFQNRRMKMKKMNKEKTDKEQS
Sequence of HOXC9 (Homo sapiens, UniProt P31274 178-260) (P31274 178-260): as the sequence (P31274 178-260 R193K) above, with K16R counted along it

**Q.** GGATATAA was tested. Which binding signal [1] did it give?
**A.** Its binding signal is 10.5 upbm affinity estimate (log intensity, higher = more binding, comparable within an allelic series).

**Q.** For CGGTCCAG, which binding signal [2] is on record?
**A.** Its binding signal is 9.64 upbm affinity estimate (log intensity, higher = more binding, comparable within an allelic series).

**Q.** And the binding signal [3]?
**A.** Its binding signal is 9.66 upbm affinity estimate (log intensity, higher = more binding, comparable within an allelic series).

**Q.** What about the binding signal [4] of the same sequence?
**A.** Its binding signal is 9.64 upbm affinity estimate (log intensity, higher = more binding, comparable within an allelic series).

**Q.** And the binding signal [5]?
**A.** Its binding signal is 9.63 upbm affinity estimate (log intensity, higher = more binding, comparable within an allelic series).

**Q.** Which binding signal [6] does the source give for ATTTAGTC here?
**A.** Its binding signal is 10.2 upbm affinity estimate (log intensity, higher = more binding, comparable within an allelic series).

**Q.** Which results are given for CCGGTACC?
**A.** binding signal [2]: 9.7 upbm affinity estimate (log intensity, higher = more binding, comparable within an allelic series); binding signal [3]: 9.7 upbm affinity estimate (log intensity, higher = more binding, comparable within an allelic series); binding signal [4]: 9.72 upbm affinity estimate (log intensity, higher = more binding, comparable within an allelic series); binding signal [5]: 9.71 upbm affinity estimate (log intensity, higher = more binding, comparable within an allelic series); binding signal [7]: 10.5 upbm affinity estimate (log intensity, higher = more binding, comparable within an allelic series); binding signal [8]: 10.6 upbm affinity estimate (log intensity, higher = more binding, comparable within an allelic series)

**Q.** How did the binding signal [6] turn out when AATGGGGA was run?
**A.** The binding signal was 10.3 upbm affinity estimate (log intensity, higher = more binding, comparable within an allelic series).

**Q.** How did the binding signal [6] turn out when GATGATCA was run?
**A.** Its binding signal is 9.89 upbm affinity estimate (log intensity, higher = more binding, comparable within an allelic series).

**Q.** What about the binding signal [9] of the same sequence?
**A.** The binding signal was 9.51 upbm affinity estimate (log intensity, higher = more binding, comparable within an allelic series).

**Q.** CCCCAGCC was tested. Which binding signal [2] did it give?
**A.** The binding signal was 9.49 upbm affinity estimate (log intensity, higher = more binding, comparable within an allelic series).

**Q.** And the binding signal [3]?
**A.** The binding signal was 9.68 upbm affinity estimate (log intensity, higher = more binding, comparable within an allelic series).

**Q.** What about the binding signal [4] of the same sequence?
**A.** Its binding signal is 9.69 upbm affinity estimate (log intensity, higher = more binding, comparable within an allelic series).

**Q.** What about the binding signal [5] of the same sequence?
**A.** Its binding signal is 9.68 upbm affinity estimate (log intensity, higher = more binding, comparable within an allelic series).

**Q.** How did the binding signal [2] turn out when GGGGGGCA was run?
**A.** Its binding signal is 9.42 upbm affinity estimate (log intensity, higher = more binding, comparable within an allelic series).

**Q.** And the binding signal [3]?
**A.** Its binding signal is 9.53 upbm affinity estimate (log intensity, higher = more binding, comparable within an allelic series).

**Q.** And the binding signal [4]?
**A.** The binding signal was 9.49 upbm affinity estimate (log intensity, higher = more binding, comparable within an allelic series).

**Q.** What about the binding signal [5] of the same sequence?
**A.** Its binding signal is 9.28 upbm affinity estimate (log intensity, higher = more binding, comparable within an allelic series).

**Q.** How did the binding signal [6] turn out when ACCGATCT was run?
**A.** The binding signal was 9.79 upbm affinity estimate (log intensity, higher = more binding, comparable within an allelic series).

**Q.** Which binding signal [6] does the source give for ACTAAGCG here?
**A.** The binding signal was 10.2 upbm affinity estimate (log intensity, higher = more binding, comparable within an allelic series).

**Q.** Which binding signal [10] does the source give for ATTTAGAC here?
**A.** Its binding signal is 9.49 upbm affinity estimate (log intensity, higher = more binding, comparable within an allelic series).

**Q.** For GCCCCAGC, which binding signal [2] is on record?
**A.** The binding signal was 9.66 upbm affinity estimate (log intensity, higher = more binding, comparable within an allelic series).

**Q.** What about the binding signal [3] of the same sequence?
**A.** The binding signal was 9.84 upbm affinity estimate (log intensity, higher = more binding, comparable within an allelic series).

**Q.** What about the binding signal [4] of the same sequence?
**A.** The binding signal was 9.62 upbm affinity estimate (log intensity, higher = more binding, comparable within an allelic series).

**Q.** What about the binding signal [5] of the same sequence?
**A.** The binding signal was 9.7 upbm affinity estimate (log intensity, higher = more binding, comparable within an allelic series).

**Q.** How did the binding signal [6] turn out when CGCGTTTA was run?
**A.** Its binding signal is 10.2 upbm affinity estimate (log intensity, higher = more binding, comparable within an allelic series).

**Q.** Which results are given for CGTGATCA?
**A.** binding signal [6]: 9.86 upbm affinity estimate (log intensity, higher = more binding, comparable within an allelic series); binding signal [9]: 9.57 upbm affinity estimate (log intensity, higher = more binding, comparable within an allelic series)

**Q.** How did the binding signal [6] turn out when CGATAACC was run?
**A.** Its binding signal is 9.81 upbm affinity estimate (log intensity, higher = more binding, comparable within an allelic series).

**Q.** How did the binding signal [6] turn out when AAAATGCT was run?
**A.** The binding signal was 9.84 upbm affinity estimate (log intensity, higher = more binding, comparable within an allelic series).

**Q.** Which binding signal [6] does the source give for CATTTACG here?
**A.** Its binding signal is 10.4 upbm affinity estimate (log intensity, higher = more binding, comparable within an allelic series).

**Q.** Which results are given for CGACTTAA?
**A.** binding signal [6]: 10.1 upbm affinity estimate (log intensity, higher = more binding, comparable within an allelic series); binding signal [11]: 10.3 upbm affinity estimate (log intensity, higher = more binding, comparable within an allelic series)

**Q.** How did the binding signal [6] turn out when ATCACCAT was run?
**A.** The binding signal was 10.3 upbm affinity estimate (log intensity, higher = more binding, comparable within an allelic series).

**Q.** How did the binding signal [6] turn out when GGTGATAA was run?
**A.** The binding signal was 10.3 upbm affinity estimate (log intensity, higher = more binding, comparable within an allelic series).

**Q.** Which results are given for CTCACCAG?
**A.** binding signal [2]: 9.79 upbm affinity estimate (log intensity, higher = more binding, comparable within an allelic series); binding signal [3]: 9.75 upbm affinity estimate (log intensity, higher = more binding, comparable within an allelic series); binding signal [4]: 9.75 upbm affinity estimate (log intensity, higher = more binding, comparable within an allelic series); binding signal [5]: 9.9 upbm affinity estimate (log intensity, higher = more binding, comparable within an allelic series)

**Q.** Which results are given for CTAACGCA?
**A.** binding signal [6]: 9.98 upbm affinity estimate (log intensity, higher = more binding, comparable within an allelic series); binding signal [11]: 9.64 upbm affinity estimate (log intensity, higher = more binding, comparable within an allelic series)

**Q.** With AATAACCG as the sequence, how does the binding signal [6] read?
**A.** The binding signal was 10.1 upbm affinity estimate (log intensity, higher = more binding, comparable within an allelic series).

**Q.** How did the binding signal [2] turn out when CACCATTA was run?
**A.** Its binding signal is 11.9 upbm affinity estimate (log intensity, higher = more binding, comparable within an allelic series).

**Q.** What about the binding signal [3] of the same sequence?
**A.** Its binding signal is 11.9 upbm affinity estimate (log intensity, higher = more binding, comparable within an allelic series).

**Q.** And the binding signal [4]?
**A.** Its binding signal is 11.8 upbm affinity estimate (log intensity, higher = more binding, comparable within an allelic series).

**Q.** What about the binding signal [5] of the same sequence?
**A.** Its binding signal is 10.6 upbm affinity estimate (log intensity, higher = more binding, comparable within an allelic series).

**Q.** Which binding signal [6] does the source give for TTATGCAA here?
**A.** The binding signal was 9.95 upbm affinity estimate (log intensity, higher = more binding, comparable within an allelic series).

**Q.** For TATGAATA, which binding signal [6] is on record?
**A.** Its binding signal is 10.3 upbm affinity estimate (log intensity, higher = more binding, comparable within an allelic series).

**Q.** Which binding signal [2] does the source give for CCGGAAGG here?
**A.** Its binding signal is 9.63 upbm affinity estimate (log intensity, higher = more binding, comparable within an allelic series).

**Q.** What about the binding signal [3] of the same sequence?
**A.** The binding signal was 9.81 upbm affinity estimate (log intensity, higher = more binding, comparable within an allelic series).

**Q.** And the binding signal [4]?
**A.** The binding signal was 9.73 upbm affinity estimate (log intensity, higher = more binding, comparable within an allelic series).

**Q.** And the binding signal [5]?
**A.** Its binding signal is 9.78 upbm affinity estimate (log intensity, higher = more binding, comparable within an allelic series).

**Q.** What does the source list for GGGCACGA?
**A.** binding signal [2]: 9.75 upbm affinity estimate (log intensity, higher = more binding, comparable within an allelic series); binding signal [3]: 9.85 upbm affinity estimate (log intensity, higher = more binding, comparable within an allelic series); binding signal [4]: 9.76 upbm affinity estimate (log intensity, higher = more binding, comparable within an allelic series); binding signal [5]: 9.89 upbm affinity estimate (log intensity, higher = more binding, comparable within an allelic series)

**Q.** With CACCGGTC as the sequence, how does the binding signal [10] read?
**A.** Its binding signal is 8.56 upbm affinity estimate (log intensity, higher = more binding, comparable within an allelic series).

**Q.** What about the binding signal [12] of the same sequence?
**A.** Its binding signal is 10 upbm affinity estimate (log intensity, higher = more binding, comparable within an allelic series).

**Q.** And the binding signal [13]?
**A.** Its binding signal is 7.38 upbm affinity estimate (log intensity, higher = more binding, comparable within an allelic series).

**Q.** What about the binding signal [14] of the same sequence?
**A.** Its binding signal is 10.4 upbm affinity estimate (log intensity, higher = more binding, comparable within an allelic series).

**Q.** What about the binding signal [15] of the same sequence?
**A.** The binding signal was 9.92 upbm affinity estimate (log intensity, higher = more binding, comparable within an allelic series).

**Q.** And the binding signal [16]?
**A.** Its binding signal is 10.3 upbm affinity estimate (log intensity, higher = more binding, comparable within an allelic series).

**Q.** What about the binding signal [17] of the same sequence?
**A.** Its binding signal is 8.34 upbm affinity estimate (log intensity, higher = more binding, comparable within an allelic series).

**Q.** What about the binding signal [18] of the same sequence?
**A.** The binding signal was 7.28 upbm affinity estimate (log intensity, higher = more binding, comparable within an allelic series).

**Q.** How did the binding signal [2] turn out when CCTAGACG was run?
**A.** The binding signal was 9.79 upbm affinity estimate (log intensity, higher = more binding, comparable within an allelic series).

**Q.** And the binding signal [3]?
**A.** The binding signal was 9.86 upbm affinity estimate (log intensity, higher = more binding, comparable within an allelic series).

**Q.** What about the binding signal [4] of the same sequence?
**A.** The binding signal was 9.81 upbm affinity estimate (log intensity, higher = more binding, comparable within an allelic series).

**Q.** And the binding signal [5]?
**A.** Its binding signal is 9.82 upbm affinity estimate (log intensity, higher = more binding, comparable within an allelic series).

Reference: paper PMC11006913
